Inconclusive results are not listed. The source made the active and inactive calls. Unless noted, calls come from the whole dose curve; as a rule, active = well fitted curve in the direction sought with a large enough effect; inconclusive = small, poorly fitted or top-dose-only effect, or another doubt; inactive = no such curve, though single readings can be large; an effect the other way counts as inactive or inconclusive.
What was measured:
[1] = target: Glutathione peroxidase 1 (Homo sapiens) (UniProt P07203); experiment: Primary qHTS Assay for Inhibitors of Recombinant Selenoprotein Glutathione Peroxidase 1 (GPX1) (AID 1845191); note: nearly all actives have a fitted effect of over 65% in size; for activity, negative = inhibition: % is set by controls: 0 for no effect and ±100 for the full control effect
Sequence of Glutathione peroxidase 1 (Homo sapiens) (P07203 whole entry, looked up): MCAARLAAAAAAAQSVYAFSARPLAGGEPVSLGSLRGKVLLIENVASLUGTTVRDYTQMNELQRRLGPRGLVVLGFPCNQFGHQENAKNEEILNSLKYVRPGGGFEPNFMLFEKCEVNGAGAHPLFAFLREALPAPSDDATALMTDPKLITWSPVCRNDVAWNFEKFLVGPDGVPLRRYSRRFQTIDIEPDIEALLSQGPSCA
Summary of the method: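 GR-coupled assay: compounds preincubated 30 min at room temperature with GPX1, then reaction started with CHP; final 10 nM GPX1, 1 mM GSH, 0.5 mM CHP, 0.5 mM NADPH, 100 nM GR, 0.01% BSA, pH 7.5 Tris buffer. NADPH fluorescence (340/450 nm) read at 0 and 15 min.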

[2] = target: Phospholipid hydroperoxide glutathione peroxidase GPX4 (Homo sapiens) (UniProt P36969); experiment: Primary qHTS Assay for Inhibitors of Recombinant Selenoprotein Glutathione Peroxidase 4 (GPX4) (AID 1845192); note: nearly all actives have a fitted effect of over 65% in size; note: potency is the fitted concentration of half-maximal effect; for activity change, negative = inhibition: series mostly up to about 50 µM; % is set by controls: 0 for no effect and ±100 for the full control effect
Sequence of Phospholipid hydroperoxide glutathione peroxidase GPX4 (Homo sapiens) (P36969 whole entry, looked up): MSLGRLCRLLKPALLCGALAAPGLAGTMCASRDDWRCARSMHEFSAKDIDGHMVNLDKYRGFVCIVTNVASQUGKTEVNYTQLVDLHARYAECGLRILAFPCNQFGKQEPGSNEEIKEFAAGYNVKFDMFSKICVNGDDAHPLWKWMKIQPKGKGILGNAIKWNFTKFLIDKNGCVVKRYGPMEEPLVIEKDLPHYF
Summary of the method: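 GR-coupled assay: recombinant GPX4 preincubated 30 min with compound at room temperature; final 200 nM GPX4, 1 mM GSH, 0.5 mM cumene hydroperoxide, 0.5 mM NADPH, 100 nM GR, 0.01% BSA, pH 7.5 Tris. NADPH fluorescence (340/450 nm) read at 0 and 15 min.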

[3] = Primary fluorescence-based thiol-reactive (MSTI) qHTS assay for identification of artifact compounds. (AID 1845221); note: nearly all actives have a fitted effect of over 65% in size; note: potency is the fitted concentration of half-maximal effect;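 for activity change, negative = thiol reactive: series mostly up to about 54 µM; thiol-reactive compounds lower the probe fluorescence signal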
Summary of the method: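 One-hour, room-temperature, dark incubation of compound with 4 uM MSTI in PBS (pH 7.4, 2% DMSO) precedes a fluorescence read at 525 nm excitation, 598 nm emission; Hill-equation fitting yields concentration-response values.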

[4] = test system: Nanoluciferase (engineered Oplophorus gracilirostris luciferase); experiment: Primary Nanoluciferase (NLuc) qHTS assay for identification of artifact compounds. (AID 1845222);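 note: NLuc secreted into diluted conditioned medium of S16 cells; series mostly up to about 54 µM; 0% = DMSO and -100% = no enzyme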
Summary of the method: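 S16 cell supernatant NLuc, 1:55; cpds qHTS; 15 min RT dark; Nano-Glo substrate 1:100, 5 min; luminescence; Hill fit of % inhibition.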

[5] = target: Luciferin 4-monooxygenase (Photinus pyralis) (UniProt P08659); experiment: Primary firefly luciferase (FLuc) qHTS assay for identification of artifact compounds. (AID 1845220); note: nearly all actives have a fitted effect of over 60% in size;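 for activity change, negative = inhibition: series mostly up to about 54 µM; plate controls were DMSO vehicle for no effect and no enzyme for full effect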
Summary of the method: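 Enzymatic FLuc inhibition assay: compounds pre-exposed to luciferin/ATP (10 uM each) for 15 min, then purified P. pyralis enzyme at 10 nM added. Read-out: luminescence at 5 min.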

[6] = Primary redox qHTS assay for identification of artifact compounds. (AID 1845223);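 note: 0% = DMSO and 100% = reference compound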
Summary of the method: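 Amplex Red (25 uM) and HRP (250 mU/mL) in HBSS, with compounds for 15 min, then 250 uM DTT for 30 min, room temperature, dark. Fluorescence 525/598 nm read; normalized to DMSO and 10 uM DA3003; Hill fit.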

[7] = qHTS drug screen for cell cycle checkpoint inhibitors in PARPi-resistant BRCA-mutant ovarian cancer cell lines. (AID 1963452; calls by dose curve; note: potency is the fitted concentration of half-maximal effect); conditions: PEO1/OlaR viability, CellTiter-Glo luminescence, 96 h; for Z-AUC: stronger effect = lower value
Summary of the method: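 PEO1, PEO4 and PEO1/OlaR ovarian cancer cells, 600 per well, exposed 96 h at 37C to a dilution series. Viability read by CellTiter-Glo luminescence, normalized to DMSO and empty wells; activity summarized as Z-AUC.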

CC(=O)O[C@H]1C[C@@H]2[C@]3(CC[C@]4(C)[C@@H](C5(C)CCC(C(C)(C)O)O5)[C@@H](O)C[C@@]24C)C[C@@]32CC[C@H](O[C@@H]3OC[C@@H](O)[C@H](O)[C@H]3O)C(C)(C)[C@H]12 (some centres undefined)
inactive: Potency [1] | Potency [2] | Potency [3] | Potency [4]

C[C@H]1[C@H](C)CC[C@]2(C(=O)O[C@@H]3O[C@H](CO)[C@@H](O)[C@H](O)[C@H]3O)CC[C@]3(C(=O)O)C(=CCC4[C@@]5(C)CC[C@H](O[C@@H]6O[C@H](CO)[C@@H](O)[C@H](O)[C@H]6O)C(C)(C)C5CC[C@]43C)[C@H]12 (some centres undefined)
inactive: Potency [1] | Potency [2] | outcome [5] inactive [at 11.6 µM] | activity, negative = inhibition [4] -1.27% [at 11.6 µM] | redox activity (% of DA3003) [6] 2.24% [at 11.5 µM]

COc1cc(N2CCC(N(C)C)CC2)ccc1Nc1ncc(Cl)c(Nc2ccccc2P(C)(C)=O)n1
active: Potency [7] 0.436 µM
-1.75: Z-AUC ([7]; measured here: PEO1 parental Z-AUC)
-1.64: Z-AUC ([7]; measured here: PEO4 Z-AUC)
inactive: Potency [1] | Potency [2] | Potency [5] | Potency [4] | Potency [6]

COC(=O)C1=CO[C@@H](O[C@@H]2O[C@H](COC(=O)/C=C/c3cc(OC)c(O)c(OC)c3)[C@@H](O)[C@H](O)[C@H]2O)[C@@H]2C(CO)=CC[C@H]12
inactive: Potency [1] | Potency [2] | Potency [5] | Potency [6]

Cc1cc(O)cc(Oc2cc(C)c(C(=O)O)c(O)c2)c1
inactive: Potency [1] | Potency [2] | Potency [4]
active: Potency [3] 3.36 µM

COC(=O)C12C(=O)C(C)=C(O)C1(C)C(C)=CC1C34CCC(OC3=O)C(C)(C)C4CCC12C (centres undefined)
inactive: Potency [1] | Potency [2] | Potency [5] | Potency [6]

CCOC(=O)c1c(C)nn(-c2cccc([N+](=O)[O-])c2)c1C
inactive: Potency [1] | Potency [2] | Potency [5] | Potency [4] | Potency [6]

CC(C)CC(=O)OC[C@H]1O[C@@](COC(=O)CC(C)C)(O[C@H]2O[C@H](CO)[C@@H](O)[C@H](O)[C@H]2O)[C@@H](OC(=O)CC(C)C)[C@@H]1OC(=O)CC(C)C
inactive: Potency [1] | Potency [2] | Potency [5] | Potency [4] | Potency [6]

OC[C@H]1O[C@@H](Oc2cc(O)cc(-c3cc4ccc(O)cc4o3)c2)[C@H](O)[C@@H](O)[C@@H]1O
active: Potency [2] 8.81 µM | Potency [3] 5.19 µM
inactive: Potency [1] | Potency [4] | Potency [6]

C=C1[C@@H]2[C@H]3OC(=O)C(=C)[C@@H]3CC[C@@](C)(O)[C@@H]2C[C@@H]1O[C@@H]1O[C@H](CO)[C@@H](O)[C@H](O)[C@H]1O
inactive: Potency [1] | Potency [2] | Potency [5] | Potency [4] | Potency [6]

COc1cc(NC(=O)c2ccccn2)ccc1Cl
inactive: Potency [1] | Potency [2] | Potency [3] | Potency [4]

COc1ccc(/C=C/C(=O)O[C@@H]2[C@@H](O)[C@H](C)O[C@@H](OC3C4C=COC(O[C@@H]5O[C@H](CO)[C@@H](O)[C@H](O)[C@H]5O)C4C4(CO)OC34)[C@@H]2O)cc1OC (some centres undefined)
inactive: Potency [1] | Potency [2] | Potency [5] | Potency [6]

CCn1cc(C2=NOC(C(=O)Nc3c(C)n(C)n(-c4ccccc4)c3=O)C2)c(C)n1 (centres undefined)
inactive: Potency [1] | Potency [2] | Potency [3] | Potency [4] | Potency [6]

CC1=CC[C@]2(C(=O)O[C@@H]3O[C@H](CO[C@@H]4O[C@H](CO)[C@@H](O[C@@H]5O[C@@H](C)[C@H](O)[C@@H](O)[C@H]5O)[C@H](O)[C@H]4O)[C@@H](O)[C@H](O)[C@H]3O)CC[C@]3(C)C(CCC4[C@@]5(C)C[C@@H](O)[C@H](O)[C@@](C)(CO)C5CC[C@]43C)C2C1C (some centres undefined)
inactive: Potency [1] | Potency [2] | activity change, negative = thiol reactive [3] 137% [at 11.5 µM] | activity, negative = inhibition [4] 3.97% [at 11.6 µM]

COc1ccc(C2=CC(=O)OC2Cc2ccc(O)cc2)c(O)c1 (centres undefined)
inactive: Potency [1] | Potency [2] | Potency [5] | Potency [4] | Potency [6]

COc1cc([C@H]2OC[C@@H]3[C@@H](c4ccc(O[C@@H]5O[C@H](CO)[C@@H](O)[C@H](O)[C@H]5O)c(OC)c4)OC[C@]23O)ccc1O
inactive: Potency [1] | Potency [2] | Potency [3] | Potency [4]

COc1cc(/C=C/c2cc(O)cc(O[C@@H]3O[C@H](CO)[C@@H](O)[C@H](O)[C@H]3O)c2)ccc1O
inactive: Potency [1] | Potency [2] | Potency [3] | Potency [4] | Potency [6]

COC1=CC(=O)C[C@@H](C)[C@]12Oc1cc(OC)cc(OC)c1C2=O
inactive: Potency [1] | Potency [2] | Potency [5] | Potency [4] | Potency [6]

CC1(O)CCC2C(C(=O)O)=COC(OC3OC(CO)C(O)C(O)C3OC(=O)/C=C/c3ccc(O)cc3)C21 (centres undefined)
active: Potency [3] 3.27 µM
inactive: Potency [1] | Potency [2] | Potency [4]

C=CC(C)(CC/C=C(\C)CC/C=C(\C)CC(O)/C=C(\C)C(=O)O)O[C@@H]1O[C@H](CO)[C@@H](O)[C@H](O)[C@H]1O[C@@H]1O[C@H](CO)[C@@H](O)[C@H](O)[C@H]1O (some centres undefined)
inactive: Potency [1] | Potency [2] | Potency [3] | Potency [4] | Potency [6]

C=CC(C)(O)CO[C@@H]1O[C@H](CO)[C@@H](O)[C@H](O)[C@H]1O (some centres undefined)
inactive: Potency [1] | Potency [2] | Potency [5] | Potency [4] | Potency [6]

COC1=CC(=O)O[C@@H](CCc2ccccc2)[C@@H]1O
inactive: Potency [1] | Potency [2] | Potency [3] | Potency [4] | Potency [6]

CC1=C(C)C(=O)OC(C(C)C2C(O)CC3C4C5OC5C5(O)CC(OC6OC(CO)C(O)C(O)C6O)CC(O)C5(C)C4CCC32C)C1 (centres undefined)
inactive: Potency [1] | Potency [2] | Potency [3] | Potency [4] | Potency [6]

C[C@@H]1O[C@@H](O[C@H]2[C@H](OC(=O)[C@]34CCC(C)(C)C[C@H]3C3=CCC5[C@@]6(C)C[C@H](O)[C@H](O[C@@H]7O[C@H](CO[C@@H]8OC[C@H](O)[C@H](O)[C@H]8O)[C@@H](O)[C@H](O)[C@H]7O)C(C)(C)C6CC[C@@]5(C)[C@]3(C)C[C@H]4O)OC[C@@H](O)[C@@H]2O)[C@H](O)[C@H](O[C@@H]2OC[C@](O)(CO)[C@H]2O)[C@H]1O[C@@H]1OC[C@H](O)[C@H](O[C@@H]2OC[C@@H](O)[C@H](O)[C@H]2O)[C@H]1O (some centres undefined)
inactive: outcome [1] inactive [at 9.52 µM] | activity change, negative = inhibition [2] -0.436% [at 9.73 µM] | activity change, negative = thiol reactive [3] 452% [at 11.5 µM] | activity, negative = inhibition [4] 3.55% [at 11.6 µM] | redox activity (% of DA3003) [6] 10.3% [at 11.5 µM]

— PubChem BioAssay (NCATS)
